# Paper PMC4336329 (PLoS ONE, 2015)
# Hit rate of the full screen: of about 310,000 compounds, about 14,000 (4.5%) showed an effect of 50% or more. Effects have a minus sign here. Many of the other results were omitted from the sample, so strong results are more common in it than they were.
# Target: human ether-à-go-go-related gene (hERG) potassium channel (human, UniProt Q12809)
# Test: primary screen, population patch clamp on CHO cells stably expressing hERG; higher = less effect of the substance
# 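Note: peak tail current of the secondary pulse compared with the same well before compound.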
# Sequence of human ether-à-go-go-related gene (hERG) potassium channel (Q12809 whole entry, looked up): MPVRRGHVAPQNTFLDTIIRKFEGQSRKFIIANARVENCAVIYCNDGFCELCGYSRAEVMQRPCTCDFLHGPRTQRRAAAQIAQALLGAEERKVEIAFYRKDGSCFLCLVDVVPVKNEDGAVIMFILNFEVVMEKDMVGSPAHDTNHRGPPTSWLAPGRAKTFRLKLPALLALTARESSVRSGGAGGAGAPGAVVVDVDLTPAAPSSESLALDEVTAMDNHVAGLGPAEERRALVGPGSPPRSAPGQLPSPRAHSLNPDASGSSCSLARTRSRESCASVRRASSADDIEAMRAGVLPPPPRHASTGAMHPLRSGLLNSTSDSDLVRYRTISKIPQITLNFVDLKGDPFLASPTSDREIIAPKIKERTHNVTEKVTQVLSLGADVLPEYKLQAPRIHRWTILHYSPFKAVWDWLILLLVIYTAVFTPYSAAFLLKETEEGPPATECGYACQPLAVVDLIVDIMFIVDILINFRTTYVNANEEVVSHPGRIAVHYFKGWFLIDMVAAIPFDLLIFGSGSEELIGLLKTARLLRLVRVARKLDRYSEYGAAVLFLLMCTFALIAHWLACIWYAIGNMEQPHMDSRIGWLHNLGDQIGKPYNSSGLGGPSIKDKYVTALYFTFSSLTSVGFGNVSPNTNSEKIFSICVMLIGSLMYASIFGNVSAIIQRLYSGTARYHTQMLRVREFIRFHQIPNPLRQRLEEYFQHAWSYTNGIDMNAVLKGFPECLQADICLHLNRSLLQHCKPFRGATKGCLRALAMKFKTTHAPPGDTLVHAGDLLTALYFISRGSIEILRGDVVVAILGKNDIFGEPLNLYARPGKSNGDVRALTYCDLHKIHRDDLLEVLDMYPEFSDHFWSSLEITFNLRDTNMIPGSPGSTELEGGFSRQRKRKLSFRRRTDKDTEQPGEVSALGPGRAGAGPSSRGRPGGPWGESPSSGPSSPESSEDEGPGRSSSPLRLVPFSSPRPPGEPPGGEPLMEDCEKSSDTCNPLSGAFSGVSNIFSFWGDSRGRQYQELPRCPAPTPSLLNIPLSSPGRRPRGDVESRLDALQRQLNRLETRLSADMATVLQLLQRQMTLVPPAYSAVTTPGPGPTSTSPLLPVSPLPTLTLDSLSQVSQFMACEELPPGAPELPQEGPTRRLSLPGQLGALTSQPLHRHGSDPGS
row,Compound,"hERG current change (%, negative = inhibition) at 10uM [%]"
1,COc1ccc2[nH]c(=O)c(CN(CC3CCCO3)C(=O)Nc3ccccc3)cc2c1 (stereo not drawn),-2.72
2,O=C(CCNS(=O)(=O)c1ccc(Br)cc1)NCc1ccc2c(c1)OCO2,-3.3
3,C=C1CCN([C@@H](CC(C)C)C(=O)O)S(=O)(=O)c2ccccc21,22.6
4,C1CCC(C(CC2CCCCN2)C2CCCCC2)CC1.O=C(O)/C=C\C(=O)O (stereo not drawn),-22.6
5,COCCCNC(=O)Cn1c(=O)n(Cc2ccccc2Cl)c(=O)c2cc(OC)c(OC)cc21,9.48
6,COc1ccc(/C=N/NC(=O)CCn2c3ccccc3c3ccccc32)cc1O,5.18
7,Cc1cccc(C(=O)Nc2cccc(C(=O)Nc3cc(C)ccn3)c2)c1,7.29
8,CCOC(=O)c1[nH]c2ccc(OCC)cc2c1NC(=O)CN1CCCC(C)C1 (stereo not drawn),-18.3
9,CCCN1Cc2cccc(C(=O)N3CCN(c4cc(Cl)ccc4C)CC3)c2C1=O,-52.5
10,CCOc1ccc2c(=O)c(Oc3ccccc3)c(C)oc2c1,-6.41
11,COc1ccc(C)cc1NC(=O)C(Sc1nncn1C)c1ccccc1 (stereo not drawn),-3.91
12,COc1ccc(C2=NN(c3ccccc3)C(c3cn(CCC(=O)O)nc3-c3ccccc3)C2)cc1 (stereo not drawn),1.09
13,Cc1ccc(NC(=O)NCC(c2ccccc2)N(C)C)cc1 (stereo not drawn),12.4
14,COc1ccc(CCNS(=O)(=O)c2ccc3oc(C(=O)O)c(C)c3c2)cc1OC,0.0936
15,COc1ccc(S(=O)(=O)NCc2ccco2)c2ccccc12,-9.68
16,O=C(NCCCN1CCCC1=O)c1ccc(OCc2ccccc2)cc1,-12.9
17,O=C(CN1CCCCC1)N1CCc2ccccc21,-6
18,COc1ccc(C(=O)N2CCN(C(=O)Cc3ccccc3)CC2)cc1OC,5.3
19,Cc1c(C=O)c2ccccc2n1Cc1ccc(F)cc1,-43.1
20,Cc1c(C(=O)Nc2ccc3c(c2)OCCO3)oc2ccc(Br)cc12,0.46
21,CC(=O)Nc1ccc(CN2CCCC(CO)(Cc3cccc(Cl)c3)C2)cc1 (stereo not drawn),-39.2
22,CCc1ccc(Nc2nnc(SCc3cc(=O)n4ccsc4n3)s2)cc1,-11.5
23,C=C(C)CNC(=S)N/N=C1\CCCCc2ccccc21,-60.3
24,O=c1cccccc1NCc1ccccc1,-17.3

row,Compound,"hERG current change (%, negative = inhibition) at 10uM [%]"
1,COc1cccc(/C=C2/Sc3ccc(C(=O)NCCCN4CCCC4)cc3NC2=O)c1,-59.8
2,O=c1[nH]c(=O)n(Cc2ccco2)c(O)c1C=NCc1ccco1,3.46
3,COCCNC(=O)c1cc(-c2ccccc2)n(Cc2cc(C)no2)n1,0.26
4,CCN1CCN(c2ccc(S(=O)(=O)N3CCCCC3)cc2NC(=O)COc2cc(C)ccc2Cl)CC1,-14.1
5,O=C(O)CSc1nnc(COc2cccc3ccccc23)n1Cc1ccccc1,21.3
6,CN(C)S(=O)(=O)c1ccc(N2CCCC2)c(C(=O)NC2CCC(O)CC2)c1 (stereo not drawn),13.2
7,O=S(=O)(c1ccc(Br)s1)N1CCN(c2ccnc3cc(Cl)ccc23)CC1,-14.8
8,CSc1ncccc1C(=O)OCC(=O)N1CC(=O)Nc2ccccc21,8.21
9,CCc1nc(NCCCCCO)c2nnn(Cc3ccccc3F)c2n1,-28.8
10,Cc1cc(N2CCC(C)CC2)nc(-n2nc(C)cc2C)n1,-30.3
11,CCOc1cc(/C=N/NC(=O)N/N=C/c2ccc(O)c(OCC)c2)ccc1O,-10.1
12,CC(C)N(CCCNC(=O)c1nn(C)c2c1CS(=O)(=O)c1ccccc1-2)Cc1ccccc1,-34.5
13,Cc1ccc(C)c(CN2CCSCC2)c1,17.3
14,O=C(O)C1CC(=O)N(c2ccc(OCc3ccc(Br)cc3)cc2)C1 (stereo not drawn),6.71
15,CCCc1cc(=O)oc2c(C)c(OCC(=O)Nc3cccnc3)ccc12,-63.6
16,COc1ccc(S(=O)(=O)N2CCC(c3nc4ccccc4[nH]3)CC2)cc1,10.3
17,COc1ccc(NC(=O)Nc2cc(C)ccc2F)cc1,0.822
18,COc1ccc(S(=O)(=O)N2CCOC23CCN(S(=O)(=O)c2ccc([N+](=O)[O-])cc2)CC3)cc1,-62
19,CC(=O)N1CCC2(CC1)CC(=O)c1cc(OCC(=O)N3CCCC3)ccc1O2,9.03
20,CC#CC(=O)N1CCC(CO)(CCc2ccccc2)CC1,1.33
21,CN1C(=O)Cc2cc(S(=O)(=O)N3CCN(c4cccc(Cl)c4)CC3)ccc21,15.3
22,N#C/C(=C\c1cccnc1)c1ccc(Br)cc1,-5.44
23,O=C(C1CCCN(Cc2ccccc2)C1)N1CCCCC1.O=C(O)C(=O)O (stereo not drawn),11.3
24,Cc1cc(=O)oc(C)c1C(=O)OCC(=O)c1ccccc1,-5.02

row,Compound,"hERG current change (%, negative = inhibition) at 10uM [%]"
1,Cc1nc(N2CCN(c3ccccn3)CC2)c2c(C)c(C(=O)Nc3ccc(F)cc3)sc2n1,-76.4
2,O=C(CCn1c(=O)[nH]c2ccsc2c1=O)N1CCN(c2ccc([N+](=O)[O-])cc2)CC1,-35.2
3,O=C(CSc1nc(O)c(Cc2ccccc2)c(=O)[nH]1)Nc1ccccc1,8.28
4,Cc1cc(N2CCN(c3ccccc3)CC2)n2cc(-c3ccccc3)nc2n1,-75.3
5,C=CCn1c(COc2ccccc2OC)nc2ccccc21,-0.267
6,COc1ccc2c(c1)[nH]c1c(=O)n(CCCn3ccnc3)cnc12,-35.1
7,COc1ccccc1NC(=O)CN1CCN(CC(=O)Nc2cc(NC(C)=O)ccc2OC)CC1,-50.3
8,COc1ccc(OCC(=O)NNC(=O)C2CCN(c3ncnc4sc(C)c(C)c34)CC2)cc1,-52.5
9,CC(C)c1ccc(NC(=O)C(c2ccc3c(c2)OCO3)N2CCN(C(=O)c3ccco3)CC2)cc1 (stereo not drawn),-25
10,CCC1(c2ccccc2)NC(=O)N(CC(=O)NC2(C#N)CCCCC2)C1=O (stereo not drawn),2.94
11,COc1ccc(/C=C/C(=O)Nc2ccccc2)cc1S(=O)(=O)N1CCOCC1,-52.2
12,CCn1ccnc1CN(C)C(=O)C1CCC(=O)N(Cc2cccc(F)c2)C1 (stereo not drawn),-11.9
13,O=C(c1ccc(Br)cc1)N1CCCc2ccccc21,-6.19
14,CC(C)OC(=O)/C(C#N)=C/c1cn(Cc2ccccc2)c2ccccc12,-6.73
15,CCOC(=O)C1(Cc2ccccc2C(F)(F)F)CCN(CCCn2cccn2)CC1,-82.1
16,CCOC(=O)c1c(C)[nH]c(C(=O)C(C)OC(=O)c2cnc(C)cn2)c1C (stereo not drawn),-0.804
17,CC1(C)CC2CC(C)(CN2C(=S)NC(=O)c2ccccc2Cl)C1 (stereo not drawn),3.14
18,CCc1nc(NCC2CCCN2CC)c2nnn(Cc3ccccc3F)c2n1 (stereo not drawn),-54.2
19,Cc1cc(C)c(C)c(S(=O)(=O)NCCN2CCOCC2)c1C,-9.48
20,Cl.O=C(NCCN1CCOCC1)c1cn(-c2ccccc2)nc1-c1cccs1,-25.6
21,Cc1sc2ncnc(NCC(c3ccco3)N3CCCC3)c2c1C (stereo not drawn),-51.5
22,c1ccc(-c2nc(N3CCOCC3)c3ccccc3n2)nc1,-15.9
23,C=CCn1c(=O)n2ncnc2c2c3c(sc21)CCCC3,-59.3
24,O=C(COc1ccccc1[N+](=O)[O-])N1CCN(S(=O)(=O)c2ccccc2)CC1,-46.6

row,Compound,"hERG current change (%, negative = inhibition) at 10uM [%]"
1,O=C(NCc1ccccc1Cl)C1=CC=CN2CCS(=O)(=O)N=C12,-11.1
2,CN1CCc2nc(SCc3ccc(Cl)cc3)c(C#N)c(-c3cccs3)c2C1,-66.2
3,CC(=O)Nc1ccc(NC(=O)COC(=O)c2cc([N+](=O)[O-])ccc2N2CCOCC2)cc1,0.326
4,CCN1CCCC1Cn1cnc2c([nH]c3ccc(OC)cc32)c1=O (stereo not drawn),-66.1
5,COc1cc2ccccc2cc1C(=O)N1CCCC1,7.7
6,O=C(COC(=O)CCNS(=O)(=O)c1cccs1)Nc1cc(C(F)(F)F)ccc1Cl,-26.1
7,Cc1cccc(-n2ncc3c2CCCC3NC(=O)CCN2Cc3ccccc3C2=O)c1C (stereo not drawn),2.55
8,CCN1C(=O)N[C@@H](c2cccs2)C(C(=O)OC)=C1C,10.2
9,Cc1ccnc(N2CCC(C(=O)NNC(=O)COc3cccc4ccccc34)CC2)n1,11.2
10,COc1ccc(C(=O)Nc2ccccc2C(=O)NCC2CCCO2)cc1 (stereo not drawn),4.28
11,c1ccc(N2N=C(c3cccs3)CC2c2ccco2)cc1 (stereo not drawn),2.24
12,Cc1ccc(/C=C2\SC(=S)N(CCCC(=O)Nc3nccs3)C2=O)cc1,15.7
13,Cc1cc(C)cc(N2C(=O)CC(N3CCOCC3)C2=O)c1 (stereo not drawn),14.9
14,CC(=O)Nc1ccc(S(=O)(=O)NCCSCc2ccccc2Cl)cc1,2.92
15,O=C(NCCN1CCOCC1)c1cc2cc([N+](=O)[O-])ccc2s1,-63.3
16,CCn1nnnc1SCC(=O)Nc1cccc(NC(C)=O)c1,-1.06
17,Cc1ccc(C(=O)Nc2cccc(C(F)(F)F)c2)cc1Nc1cnccn1,-38.4
18,COc1ccc(C(=O)NCc2nnc(SCC(=O)N3CCOCC3)o2)cc1OC,13.7
19,CCOC(=O)CC(=O)CSc1nc2sc(C)cc2c(=O)n1Cc1ccco1,-51.5
20,Cn1c(=O)c2c(nc(SCC(=O)O)n2Cc2cc3c(cc2Cl)OCO3)n(C)c1=O,6.88
21,Cc1nc(NS(=O)(=O)c2ccc(Cl)s2)c2c3c(sc2n1)CCCC3,-28.7
